Measured values from PubChem BioAssay (NCATS).
Records with an inconclusive call do not appear. Activity calls are given as the source filed them. Calls come from the whole dose curve; as a rule, active = well fitted inhibition curve with a large enough effect; inconclusive = small, poorly fitted or top-dose-only effect; inactive = flat fitted curve, though single readings scatter.

These compounds were tested on NIH3T3 (assay: qHTS assay to identify novel small-molecules to repurpose for Merkel cell carcinoma treatment (AID 1296009; note: nearly all actives have a fitted effect of over 60% in size)). Details: MCC and control cell lines, CellTiter-Glo viability, 72 h; at 44.8 µM (top of the series) unless noted.
Excerpt: MCC is a rare and aggressive neuroendocrine skin cancer with limited treatment options. Approximately 80% of MCCs have the Merkel cell polyomavirus (MCPyV) DNA integrated into the host genome (virus-positive: VP-MCC) and viral oncogenes drive oncogenesis. The remaining MCCs are virus-negative (VN-MCC) and are caused by UV mutagenesis. To identify novel treatments for VP-MCC and/or VN-MCC we screened three VP-MCC cell lines (WAGA, MKL-1, MKL-2), three VN-MCC cell lines (MCC-13, MCC-26, UISO), and four immortalized, non-transformed control cell lines (HaCaT, HEK293T, CRL7250, NIH-3T3) against ~2,400 compounds in the NCGC Pharmaceutical Collection (NPC) and ~1,900 compounds in the Mechanism Interrogation PlatE (MiPE). Using cell viability as a readout (CellTiter-Glo assay) we found both overlapping and distinct drugs that can be repurposed for the treatment of VP-MCC and VN-MCC.
A high-throughput screen was conducted in 1536-well white flat bottom plates (Corning) on a Kalypsys robotic system. Cell lines WAGA, MKL-1, MKL-2, MCC-13, MCC-26, UISO, HaCaT, HEK293T, CRL7250, and NIH-3T3 were screened against 2 small molecule annotated drug libraries NPC and MIPE in dose response (8 and 11 pt. respectively) measuring cell viability after 72 hours of incubation. […] A 1,536 pintool (Kalypsys) was used to transfer 23 nL of compound in DMSO to the 1,536-well assay plates. After 72 hr incubation at 37 degree celsius, 2.5 uL of CellTiter-Glo (Promega) was dispensed into each well using a BiorapTR. Plates were incubated at room temperature for 10 min, transferred to a ViewLux (PerkinElmer) and the luminescence was recorded using an exposure time of 2 seconds. Relative luminescence units (RLUs) were normalized to in-plate controls (no cells as a positive (cytotoxicity) control, DMSO as negative control) and the normalized data was processed using NCATS in-house software.

Compound | outcome
C[C@@]1(C(=O)O)CCC[C@@]2(C)C3=CC[C@H]4C[C@@]3(CC[C@H]12)CC4(O)CO (stereo not given in full) | inactive
CC1=CC[C@@]2(C)CC[C@@](O)(C(C)C)[C@@H]2[C@@H](O)C1 | inactive
CC1(C)CC[C@]2(C(=O)O[C@@H]3O[C@H](CO)[C@@H](O)[C@H](O)[C@H]3O)CC[C@]3(C)C(=CCC4[C@@]5(C)CC[C@H](OC6OC(C(=O)O)C(OC7OC(CO)C(O)C(O)C7O)C(O)C6O)C(C)(C)C5CC[C@]43C)C2C1 (stereo not given in full) | inactive [at 9.27 µM]
C=C1C(O)C(O)C2(CC3C(C)=CCC4C(C)(C(=O)O)CCCC34C)OC2C1O (stereo not given) | inactive
C[C@@H]1[C@H](O)[C@@H]2OC(=O)C3=C2[C@H](CCC3)[C@@]12C[C@@H](c1ccoc1)OC2=O | inactive
C[C@@H]1C[C@H]2OC(=O)[C@@]3(C)CCC[C@](C)(C23)[C@@]1(O)CCC1=CC(=O)OC1O (stereo not given in full) | inactive
CC1=C2C[C@@]3(C)[C@@H](CCC[C@@H]3C)C[C@@]2(O)OC1=O | inactive
CC1=C2C(=O)C=C(CO)C2C2OC(=O)C(CS(=O)(=O)O)C2C(OC(=O)Cc2ccc(O)cc2)C1 (stereo not given) | inactive [at 17.4 µM]
CC(C)(OC1OC(CO)C(O)C(O)C1O)C1CCC(O)(CO)C2CC(=O)C(C)(O)C2C1 (stereo not given) | inactive [at 17.4 µM]
C=C1CCC2C(C)(C)CC(=O)CC2(C)C1CCC(C)CCO (stereo not given) | inactive
COc1cc(/C=C/C(=O)OC[C@H]2O[C@@H](OC3CC(C)=C(C(=O)O)C(C)(C)C3)[C@H](O)[C@@H](O)[C@@H]2O)cc(OC)c1O (stereo not given in full) | inactive [at 17.4 µM]
CC(=O)N[C@H]1[C@H](O[C@H]2CC[C@]3(C)C4CC=C5[C@@H]6CC(C)(C)CC[C@]6(C(=O)O)[C@H](O)C[C@@]5(C)[C@]4(C)CC[C@H]3C2(C)C)O[C@H](CO)[C@@H](O)[C@@H]1O (stereo not given in full) | inactive [at 17.4 µM]
Nc1ncnc2c1ncn2[C@H]1O[C@@H](C(=O)N2CCN(CC(=O)Nc3cccc4c3CNC4=O)CC2)[C@H](O)[C@@H]1O | inactive
CC(C)(CC(=O)N1CCCC1)NCC(=O)N1C[C@@H](F)C[C@H]1C#N | inactive
O=C(Nc1ccccc1)Nc1ccc(-c2ccc(C(=O)C3CCCC3C(=O)O)cc2)cc1 (stereo not given) | inactive
CC1OC(O[C@@H]2[C@@H](O)[C@H](OC(=O)[C@]34CCC(C)(C)C[C@H]3C3=CCC5[C@@]6(C)CC[C@H](O[C@@H]7O[C@H](C(=O)O)[C@@H](O)[C@H](O[C@@H]8OC[C@@H](O)[C@H](O)[C@H]8O)[C@H]7O[C@@H]7O[C@H](CO)[C@H](O)[C@H](O)[C@H]7O)[C@@](C)(C=O)C6CC[C@@]5(C)[C@]3(C)C[C@H]4O)O[C@H](C)[C@@H]2OC2OC(C)C(OC3OCC(O)C(O)C3O)C(O)C2O)C(O)C(O)C1O (stereo not given in full) | inactive [at 9.27 µM]
CC1OC(OC2CCC3(C)C(CCC4(C)C3C=CC35OCC6(CCC(C)(C)CC63)CCC45C)C2(C)CO)C(OC2OC(CO)C(O)C(O)C2O)C(O)C1OC1OC(CO)C(O)C(O)C1O (stereo not given) | inactive [at 9.27 µM]
CC(C)C1CCC(C(=O)N[C@@H](Cc2ccccc2)C(=O)O)CC1 (stereo not given in full) | inactive
COc1cccc(OC)c1-c1cc(C(=O)N[C@@H](CC(C)C)C(=O)O)nn1-c1ccnc2cc(Cl)ccc12 | inactive
CC/C=C\[C@H](O)[C@H](O)C1=C(C)C(=O)[C@]2(O1)C(=O)N[C@@](O)(C(=O)c1ccccc1)[C@@H]2O | inactive [at 17.4 µM]

Compound | outcome
CCOC(=O)C(CCc1ccccc1)NC(C)C(=O)N1Cc2ccccc2CC1C(=O)O (stereo not given) | inactive
COc1ccc(N2CCN(CCCNC(=O)Cn3c(=O)c4cccn4c4c(C)ccnc43)CC2)cc1 | inactive
C/C(=C\CCC(C)(C)O)CCO[C@@H]1O[C@H](CO[C@@H]2O[C@@H](C)[C@H](O)[C@@H](O)[C@H]2O)[C@@H](O)[C@H](O)[C@H]1O | inactive [at 17.4 µM]
C[C@@H]1O[C@@H](O[C@H]2[C@@H]3C=CO[C@@H](O[C@@H]4O[C@H](CO)[C@@H](O)[C@H](O)[C@H]4O)[C@@H]3[C@@]3(CO)O[C@@H]23)[C@H](O)[C@H](OC(=O)/C=C/c2ccc(O)c(O)c2)[C@H]1O | inactive [at 17.4 µM]
CCC(C)/C=C(C)/C=C/C1=CC2=C(Cl)C(=O)C(C)(OC(C)=O)C(=O)C2=CN1C(CCC(=O)O)C(=O)O (stereo not given) | inactive [at 17.4 µM]
Cc1ccc(C)c(NC(=O)CNS(=O)(=O)c2ccc3[nH]c(=O)oc3c2)c1 | inactive
O=C(OC[C@H]1O[C@@H](Oc2ccccc2COC(=O)C2(O)C=CCCC2O)[C@H](O)[C@@H](O)[C@@H]1O)c1ccccc1 (stereo not given in full) | inactive [at 17.4 µM]
CC(=O)[C@@H]1C[C@H](C(C)(C)O[C@@H]2O[C@H](CO)[C@@H](O)[C@H](O)[C@H]2O)CC[C@@]2(CO)OC(=O)C[C@@H]12 | inactive [at 17.4 µM]
O=C(C[C@@H]1C(C(=O)O)=CO[C@@H](O[C@@H]2O[C@H](CO)[C@@H](O)[C@H](O)[C@H]2O)/C1=C\CO)OCCc1ccc(O)c(O)c1 | inactive [at 17.4 µM]
C=C1C(O)CC2C(C(=O)O)=COC(OC3OC(CO)C(O)C(O)C3OC(=O)/C=C\c3ccc(O)cc3)C12 (stereo not given) | inactive [at 17.4 µM]
C[C@@H]1C[C@@H](O)[C@@]23CO[C@]2(CO)C[C@@H](O)CC3[C@@]12CC(c1ccoc1)OC2=O (stereo not given in full) | inactive
CCN=C1N[C@@H]2[C@@H](O)[C@H](O)[C@@H](CO)O[C@@H]2S1 | inactive
CCCN1CCC[C@@H](c2cccc(S(C)(=O)=O)c2)C1 | inactive
CCNC(=O)OC1CCN(c2nncc3cc(OC)c(OC)cc23)CC1 | inactive
N#Cc1ccc(C2CCCc3cncn32)cc1 (stereo not given) | inactive [at 17.4 µM]
C/C=C(\C)C(=O)OC[C@H]1O[C@@H](O[C@H]2[C@@H](O[C@H]3O[C@H](COC(=O)/C(C)=C/C)[C@@H](O)[C@H](O)[C@H]3O[C@@H]3O[C@H](COC(=O)/C(C)=C/C)[C@@H](O)[C@H](OC(=O)/C(C)=C/C)[C@H]3O)O[C@H](COC(=O)/C(C)=C/C)[C@@H](O)[C@@H]2O)[C@H](O)[C@@H](O)[C@@H]1O | inactive [at 9.27 µM]
Cc1ccc(-c2c(-c3nn(C)c4ncnc(N5CC[C@H](N6CCCCC6)C5)c34)cnn2C)cc1 | inactive
CC1=CC(=O)CC(C)(C)[C@@]1(O)/C=C/C(C)O[C@@H]1O[C@H](CO)[C@@H](O)[C@H](O)[C@H]1O (stereo not given in full) | inactive [at 17.4 µM]
CC(=O)OC12CC(C)C(O)C1/C=C(/COC1OC(CO)C(O)C(O)C1O)CCC1C(/C=C(\C)C2=O)C1(C)C (stereo not given) | inactive [at 17.4 µM]
CNC(=O)c1ccc2c(c1)CCO[C@H]2CCN1CCN(c2ccc(C(N)=O)cc2)CC1 | inactive
